Calls of active or inactive are those of the source. Calls come from the whole dose curve.
Each compound was assayed against Thyrotropin-releasing hormone receptor (Homo sapiens) (UniProt P34981) (assay: qHTS assay to identify small molecule agonists of the thyrotropin-releasing hormone receptor (TRHR) signaling pathway (AID 1346891;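 note: HEK293 cells expressing TRHR with calcium dye readout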)). Conditions: TRHR-HEK293 calcium fluorescence, agonist mode; series mostly up to 57.6 µM; activation: at the top concentration.
Chain of Thyrotropin-releasing hormone receptor (Homo sapiens) (P34981 whole entry, looked up): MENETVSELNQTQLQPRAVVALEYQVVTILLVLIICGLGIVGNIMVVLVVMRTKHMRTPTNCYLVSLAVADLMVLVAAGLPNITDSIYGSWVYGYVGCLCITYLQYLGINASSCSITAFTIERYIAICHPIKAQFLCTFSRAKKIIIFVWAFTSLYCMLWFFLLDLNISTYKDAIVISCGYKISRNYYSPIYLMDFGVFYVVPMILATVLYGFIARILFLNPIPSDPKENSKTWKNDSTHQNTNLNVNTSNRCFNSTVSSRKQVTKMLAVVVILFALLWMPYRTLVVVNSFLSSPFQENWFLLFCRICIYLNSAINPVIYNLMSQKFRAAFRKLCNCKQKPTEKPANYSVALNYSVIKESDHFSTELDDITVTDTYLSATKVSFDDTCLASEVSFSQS
From the text: National Center for Advancing Translational Sciences [NCATS] NIH Chemical Genomics Center [NCGC] U.S. Environmental Protection Agency [EPA] National Institutes of Environmental Health Sciences [NIEHS] National Toxicology Program [NTP] Assay overview: Thyrotropin-releasing hormone (TRH) receptor (TRHR) is a G-protein-coupled receptor which binds the tripeptide thyrotropin releasing hormone. TRHR is found in the brain and, when bound by TRH, acts (through phospholipase C) to increase intracellular inositol trisphosphate. It plays a crucial role in the anterior pituitary where it controls the synthesis and secretion of thyroid stimulating hormone and prolactin. The TRHR-Hek293 assay is a cell-based assay, and it has the potential to screen G protein-coupled receptors. A compound/drug can either activate (agonist) or suppress (antagonist) GPCRs that can be monitored by levels of intracellular calcium. Using this assay, the Tox21 10K compound library was screened to identify potential TRHR agonists.
Assay Protocol Summary: The TRHR-Hek293 cells were dispensed at 1500cells/4uL/well in 1536-well black-clear bottom plates using a Multidrop dispenser. After the assay plates were incubated at a 37 C/5% CO2 incubator for 18 hours, 4 uL of Dye-Loading Solution was added to each well. The plates were incubated at 37 C for 2 hours. For agonist mode, 23 nL of compounds dissolved in DMSO, positive controls or DMSO only was transferred to the assay plate by a pin tool. The fluorescence intensity in the plates was measured using FDSS 7000EX kinetic plate reader for 3 min at 1 sec intervals. Each test compound was measured at 15 concentrations and in triplicates.
% is set by controls: 0 for no effect and ±100 for the full control effect.

| Structure (SMILES) | activation |
| --- | --- |
| COc1ccc2cc1Oc1cc3c(cc1OC)CC[N+](C)(C)[C@H]3Cc1ccc(cc1)Oc1c(OC)c(OC)cc3c1[C@@H](C2)[N+](C)(C)CC3 | 0.0689% [at 26.5 µM] (inactive) |
| Nc1ccn([C@@H]2O[C@H](CO)[C@@H](O)C2O)c(=O)n1 (stereo not given in full) | -0.0052% (inactive) |
| CC1OC1C1CCC2(C)OC2C1 (stereo not given) | -0.814% (inactive) |
| O=[N+]([O-])c1ccc(/C=N\O)o1 | -0.3% [at 26.5 µM] (inactive) |
| Cc1ccc(-c2ccccc2C#N)cc1 | 0.384% [at 26.5 µM] (inactive) |
| CNC(=O)Nc1ccc(Cl)c(Cl)c1 | 0.0957% (inactive) |
| CC(=O)c1cnccn1 | 2.39% (inactive) |
| CC(C)C(=O)OC(=O)C(C)C | -0.0996% (inactive) |
| O=C1CCCCCCCCCCCCCCO1 | 0.0715% (inactive) |
| CC(CC=O)CC(C)(C)C (stereo not given) | -0.0445% (inactive) |
| Cc1ccc(-c2ncc(Cl)cc2-c2ccc(S(C)(=O)=O)cc2)cn1 | 0.445% [at 26.5 µM] (inactive) |
| O=C(O)Cc1csc(-c2ccc(Cl)cc2)n1 | -0.118% [at 26.5 µM] (inactive) |
| CC12CCC(C(=O)C1=O)C2(C)C (stereo not given) | 0.0511% (inactive) |
| CC(=O)c1ccc2ccccc2c1 | 0.274% (inactive) |
| CN1CC(=O)N/C1=N/C(=O)Nc1cccc(Cl)c1 | 0.133% [at 26.5 µM] (inactive) |
| CN1CCC(=C2c3ccccc3CCc3cccnc32)CC1 | 0.0021% [at 26.5 µM] (inactive) |
| CCCc1nn(C)c2c(=O)[nH]c(-c3cc(S(=O)(=O)N4CCN(C)CC4)ccc3OCC)nc12 | 0.0266% [at 26.5 µM] (inactive) |
| CC(C)(C)C(=O)Oc1ccc(S(=O)(=O)Nc2ccccc2C(=O)NCC(=O)O)cc1 | -0.366% [at 26.5 µM] (inactive) |
| CCOC(=O)c1cnc2c(cnn2CC)c1NN=C(C)C | -0.576% [at 26.5 µM] (inactive) |
| CN(C)[C@@H]1C(=O)C(C(=O)NCN2CCCC2)=C(O)[C@@]2(O)C(=O)C3=C(O)c4c(O)cccc4[C@@](C)(O)C3C[C@@H]12 (stereo not given in full) | -0.0378% [at 26.5 µM] (inactive) |

| Structure (SMILES) | activation |
| --- | --- |
| CC(=O)N[C@H]1[C@H]([C@H](O)[C@H](O)CO)OC(C(=O)O)=C[C@@H]1N=C(N)N | -0.233% [at 26.5 µM] (inactive) |
| CO[Si](C)(OC)c1ccccc1 | -0.141% (inactive) |
| CCCCCCCCCCCCCCC(=O)O | 0.0009% (inactive) |
| C=C[Si](OC(C)=O)(OC(C)=O)OC(C)=O | -0.569% (inactive) |
| CC(C)(C)c1ccc(-c2ccc(C(C)(C)C)cc2)cc1 | -0.375% (inactive) |
| c1coc(CNc2ncnc3nc[nH]c23)c1 | 1.85% (inactive) |
| CCCCCC(C)N (stereo not given) | -0.448% [at 26.5 µM] (inactive) |
| CC(=O)C1CCCCC1=O (stereo not given) | 0.0564% (inactive) |
| CC1CCC(CO)CC1 (stereo not given) | 0.0976% (inactive) |
| O=C(O)CC(C(=O)O)S(=O)(=O)O (stereo not given) | -1.01% (inactive) |
| CC(C)C1CCC(O)CC1 (stereo not given) | 0.165% (inactive) |
| CCCC(=O)O[C@]1(C(=O)CC)CC[C@H]2[C@@H]3CCC4=CC(=O)CC[C@]4(C)[C@H]3[C@@H](O)C[C@@]21C | 0.715% [at 26.5 µM] (inactive) |
| CCCOC(=O)CC | -0.112% (inactive) |
| NCCCC(N)(C(=O)O)C(F)F (stereo not given) | 0.367% [at 26.5 µM] (inactive) |
| CC(C#N)(CCC(=O)O)N=NC(C)(C#N)CCC(=O)O (stereo not given) | 0.0313% (inactive) |
| FB(F)F | 1.31% (inactive) |
| Cc1ccc(C(=O)Nc2ccc(S(=O)(=O)O)c3cc(S(=O)(=O)O)cc(S(=O)(=O)O)c23)cc1NC(=O)c1cccc(NC(=O)Nc2cccc(C(=O)Nc3cc(C(=O)Nc4ccc(S(=O)(=O)O)c5cc(S(=O)(=O)O)cc(S(=O)(=O)O)c45)ccc3C)c2)c1 | -0.0245% [at 26.5 µM] (inactive) |
| CC(C)(C)OC(=O)c1cccc(N)c1 | 0.175% (inactive) |
| CC(C)COC(=O)c1ccc(N)cc1 | 0.41% [at 26.5 µM] (inactive) |
| CN(C)CCN(C)CCN(C)C | 0.0293% (inactive) |

Source: PubChem BioAssay (Tox21)
